# Screening results (PubChem)
# Only some compounds are listed: those with a hit (about 28% of all), similar ones and a draw of the others.
# CYP2C19 act: human CYP2C19 activators, primary screen, biochemical, luminescence; Cytochrome P450 2C19 (Homo sapiens), P33261; recombinant CYP2C19, luciferin-H EGE luminescence; active compounds read high; 0 = fully inhibited enzyme, 1 = untreated enzyme; activation factor at 5 µM; 96,000 tested, under 10 active;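 active = activation factor of at least 2 at 5 µM in the primary screen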
# CYP2C19 inh: blockers of cytochrome P450 2C19 activity – biochemical, luminescence, ADME assay, primary screen; P33261; CYP2C19 Supersomes, luciferin-H EGE luminescence, 30 min; inhibition, % at 5 µM; 96,000 compounds, 21% hits;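 active = CYP2C19 inhibition above a set limit at 5 µM in the primary screen, cut at about 50% in these data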
# Mac1 fbg enh: enhancers of CD11b/CD18 adhesion to fibrinogen, primary screen, K562 cells, luminescence; ATPlite luminescence; 93,000 compounds, 0.07% hits; activation, % at 10 µM; AID 1499, 2009; Integrin beta-2 (Homo sapiens) + Integrin alpha-M (Homo sapiens), P05107+P11215;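 active = 10 µM primary screen giving 50% or more activity, confirmed by 40% or more on retest at that dose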
# CYP2C9 activ: human CYP2C9 activators, primary screen, biochemical, luminescence; Cytochrome P450 2C9 (Homo sapiens), P11712; recombinant CYP2C9, luciferin-H conversion; active compounds read high; factor 1 = untreated enzyme, 0 = blocked; activation factor at 5 µM; 96,000 compounds, 1.4% hits; AID 1024, 2008;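 active = activation factor of 2 or more for CYP2C9 at a 5 µM dose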
# Mac1 fbg inh: inhibitors of CD11b/CD18 adhesion to fibrinogen, primary screen, K562 cells, luminescence | Integrin beta-2 (Homo sapiens) + Integrin alpha-M (Homo sapiens), P05107+P11215 | ATPlite luminescence; Mn2+ added to activate the integrin | inhibition, % at 10 µM | 93,000 compounds, 0.54% hits | AID 1497, 2009;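 active = primary inhibition of 50% or more at 10 µM, then 40% or more on retest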
# CYP2C9 inhib: blockers of cytochrome P450 2C9 activity – biochemical, luminescence, ADME assay, primary screen | P11712 | CYP2C9 Supersomes, luciferin-H conversion | inhibition, % at 5 µM | 96,000 compounds, 20% hits | AID 777, 2007;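 active = blocking of liver enzyme CYP2C9 beyond about 50% at 5 µM, limit read from the data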
# Numbers stand for hits; 0 = inactive; - = not tested or not shown.
SMILES,CYP2C19 act,CYP2C19 inh,Mac1 fbg enh,CYP2C9 activ,Mac1 fbg inh,CYP2C9 inhib
Cc1ccc(C(=O)CSc2nn3c(=O)c(C(C)(C)C)nnc3s2)cc1,0,0,0,0,0,0
COc1cc(OC)cc(C(=O)Nc2cccc(C(C)=O)c2)c1,0,71,0,0,0,76
CCc1nnc(NC(=O)CSc2ncc(-c3ccccc3)[nH]2)s1,0,0,0,0,0,65.6
COc1cccc(/C(O)=C2/C(=O)C(=O)N(CCN3CCOCC3)C2c2cccs2)c1 (configuration not stated),0,0,-,0,-,0
O=C(c1ccc([N+](=O)[O-])cc1)N(Cc1ccc(Cl)cc1Cl)N1C(=O)CCCC1=O,0,64,0,0,0,0
CCCCOC(=O)n1c(SCC(=O)N(CC)CC)nc2ccccc21,0,0,0,0,0,86
CCSc1nnc([C@@H]2CCCN2C(=O)OC(C)(C)C)o1,0,0,0,0,0,0
O=C(CSc1nc2ccccc2[nH]1)NCC1CCCO1 (configuration not stated),-,-,0,-,0,-
N#Cc1c(N)c(C(=O)c2ccc(Br)cc2)n2c1CCC2,0,0,0,0,0,0
COCCn1cnnc1SCC(=O)c1ccc(S(=O)(=O)N2CCCC2)cc1,0,57,0,0,0,0
COc1ccc2c(c1)c(=O)oc1cc(OCC(=O)N3CCc4ccccc4C3)ccc12,0,0,0,0,0,61
Cc1nn(CC(=O)Nc2ccccc2)c(=O)c2ccccc12,0,73.0,0,0,0,0
COc1ccc(/C=N/NS(=O)(=O)c2ccccc2)cc1OC(=O)c1ccc(C)cc1,0,0,-,0,-,89.1
O=C1Nc2ccccc2C(O)(C(=O)NC2CC2)N1c1ccc(Cl)c(Cl)c1 (configuration not stated),0,0,0,0,0,0
CCn1c(-c2c[nH]c3ccccc23)n[nH]c1=S,0,0,0,0,0,54
O=C(/C=C/c1ccco1)Nc1ccc2nn(-c3ccccc3)nc2c1,-,-,0,-,0,-
Cc1ccc(-c2nnn(CC(=O)N(Cc3ccccc3)C(C(=O)NC(C)(C)C)c3ccncc3)n2)o1 (configuration not stated),0,50,0,0,0,0
O=C(Nc1ccc(Cc2ccc(NC(=O)C3CC3)c(O)c2)cc1O)C1CC1,0,0,0,0,0,70
Cn1nc(C(F)(F)F)c(C(=O)Nc2ccc(F)cc2F)c1Oc1cccc(Cl)c1,0,0,0,0,0,0
O=C1CN(C(=O)CN2CCOCC2)C(c2ccccc2)c2cc(Br)ccc2N1 (configuration not stated),0,65,0,0,0,68
CCN(CC)S(=O)(=O)c1cccc(-c2nnc(SCC(=O)NC3CCCCCC3)n2N)c1,0,57,0,0,0,60
O=C1CC(N2CCN(c3ccccc3)CC2)C(=O)N1CCc1ccccc1 (configuration not stated),0,0,0,0,0,0
Cc1cc(C)c(C#N)c(SCC(=O)NC(C)(C)C)n1,0,0,0,0,0,0
CC1(C)CC(=O)c2cn3c(nc2C1)nc1ccccc13,0,0,0,0,0,0
CCOC(=O)C1CCCN(S(=O)(=O)c2ccc(OC)cc2)C1 (configuration not stated),0,96.4,0,2.4,0,0
SMILES,CYP2C19 act,CYP2C19 inh,Mac1 fbg enh,CYP2C9 activ,Mac1 fbg inh,CYP2C9 inhib
COc1ccccc1N(CC(=O)NC1CCCCC1)C(=O)CCC(=O)Nc1ccccn1,0,64,0,0,0,60
CNC(=O)C1CC(=O)N(Cc2ccc(OC)c(OC)c2)C(=Nc2ccc(OC)cc2)S1 (configuration not stated),0,0,-,0,-,0
COc1cccc(C(=O)Nc2c(C(N)=O)oc3ccccc23)c1,0,0,0,3.3,0,0
COc1cccc(-n2nnnc2SCC(=O)c2ccc(NC(C)=O)cc2)c1,0,0,0,0,0,0
NC(=O)Cn1c(=O)n(C2CCCCC2)c(=O)c2c3c(sc21)CCCCC3,-,-,0,-,0,-
COc1ccc(-c2nnc(SCC(=O)NCc3cccs3)n2CC(C)C)cc1,0,51,0,0,0,65
Cc1ccc(-n2nnnc2SC(C(=O)c2c[nH]c3ccccc23)c2ccccc2)cc1 (configuration not stated),-,-,0,-,0,-
Cc1cc(/C=N/n2cnnc2)c(C)n1-c1ccc(OCc2ccccc2F)cc1,0,0,-,0,-,0
Cc1ccc(C)c(S(=O)(=O)Nc2ccc3scnc3c2)c1,0,100,0,0,0,66
Cc1cc(N2CCN(c3ccccc3)CC2)nc(-n2nc(C)cc2C)n1,0,60,0,0,0,90
CCC(=O)Nc1nc(C)c(C(=O)N2CCCCC2)s1,0,0,0,0,0,0
Cc1ccc(-n2c(C)cc(C3N=C(N)Nc4nc5ccccc5n43)c2C)c(C)c1 (configuration not stated),0,61,0,0,0,77
CCOc1ccc(N2CC(C(=O)Nc3ccc(S(=O)(=O)Nc4ncccn4)cc3)CC2=O)cc1 (configuration not stated),0,0,0,0,0,0
Cc1cc2nnc(SC3CCCCN(C(=O)c4ccc(F)cc4)C3=O)n2c2ccccc12 (configuration not stated),0,84,0,0,0,0
CN(C)S(=O)(=O)n1cnc(-c2ccccc2)c1-c1ccccc1,0,0,0,0,0,0
Fc1ccc(-c2nc3ccncc3[nH]2)cc1,0,0,0,0,0,62.0
Cn1c(CCN2CCCCC2)nc2cc(NS(=O)(=O)c3ccc(Cl)cc3)ccc21,0,0,0,0,0,0
O=C(CCN1C(=O)C2C3C=CC(C3)C2C1=O)Nc1ccccn1 (configuration not stated),0,0,0,0,0,0
CCn1c(SCC(=O)NCCOC)nc2sc3c(c2c1=O)CCCC3,0,0,0,0,0,80
CCC(C)(C)n1c(=O)[nH]c2c(c1=O)CCC2,0,0,0,0,0,0
CSc1cccc(NC(=O)C2CCCN(S(=O)(=O)c3cnc[nH]3)C2)c1 (configuration not stated),0,97.5,0,0,0,92.9
COc1cc(CNCCc2ccccc2)ccc1OCc1ccc(Cl)nc1,0,68,0,0,0,0
CCC(=O)Nc1ccc(Nc2ccccc2)cc1,0,0,0,0,0,0
COc1ccc(CCCNC(=O)CC#N)cc1OC,0,0,0,0,0,0
CN(Cc1cccs1)C(=O)COc1cccc(-n2cnnn2)c1,0,0,0,0,0,0
CCC(C)NC(=O)C1CCN(S(=O)(=O)c2ccc(OC)cc2)CC1 (configuration not stated),0,0,0,0,0,0
COc1ccc2nc(NCCCNC(=O)c3cc(OC)c(OC)c(OC)c3)c(C#N)cc2c1,0,0,0,0,0,0
CCOC(=O)COc1c(Br)cc(/C=C2\SC(=O)N(CC(=O)N3CCCC3)C2=O)cc1OC,0,0,0,0,0,0
CCCn1c(/C=C/c2ccccc2)nc2ccccc21,0,51,-,0,-,0
